Screening data as filed in PubChem BioAssay.
Rows were chosen to be rich in hits. Some 5.2% of all compounds tested hit in one or more screens of this group.
NadD block = inhibitors of S. aureus NadD, primary screen, biochemical, colorimetric, uHTS; 360,000 tested, 0.78% active; inhibition, % at 20 µM; AID 602399, 2012; purified NadD enzyme, colorimetric absorbance read-out; Nicotinate-nucleotide adenylyltransferase NadD (Staphylococcus aureus N315); in the data active = inhibition above about 26%
esBAF inh = Bmi1 luciferase reporter increase in mESCs, primary screen, esBAF inhibitor project, mouse ES cells, Bmi1 luciferase knock-in, single point; 24 h; 100% = twice the neutral-well signal; reporter increase, % at 12.5 µM; 350,000 tested, 2% active; AID 602393, 2012; in the data active = activation above about 40%; inconclusive = no clear call, values can overlap the other calls;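 note: a rise in the Bmi1 reporter signal indicates esBAF inhibition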
Vif imaging = HIV Vif self-association inhibitors, primary screen, imaging, HEK293T, single point; HEK293T cells, Vif self-association by quenched fluorescence, 24 h; inhibition, % at 7.49 µM; 340,000 tested, 0.35% active; in the data active = inhibition above about 50%, passing the limit was not always enough; inconclusive = no clear call, values can overlap the other calls; inactive = below about 31%
SKN-1 block = suppressors of acrylamide-induced Pgst-4::GFP reporter in worms, primary screen, SKN-1 inhibitor project, whole organism, uHTS, GFP/RFP fluorescence ratio, strain VP596. 360,000 tested, 0.49% active. AID 624304, 2012. C. elegans VP596 Pgst-4::GFP/RFP ratio, 24 h. inhibition, % at 21.8 µM;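 active = interference check ratio from 0.5 to 1.5 plus GFP to RFP signal ratio inhibition reaching or exceeding a fixed threshold, cut at about 30% in these data, passing the limit was not always enough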
GRIN3A LBD mod = binders of NR3A ligand-binding domain, primary screen, biophysical, differential scanning fluorimetry, uHTS; Glutamate receptor ionotropic, NMDA 3A (GRIN3A) ligand-binding domain; NR3A LBD differential scanning fluorimetry, Tm shift; 0% = protein alone, 100% = glycine-bound protein; Tm shift relative to glycine control, % at 25 µM; 340,000 tested, 2.5% active;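 active = melting temperature shift of at least 10% of the positive control shift, at one fixed dose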
SMARCA2 activ = SMARCA2 (BRM) function activators, primary screen, cell-based, luminescence, high throughput; MG213 cells, MMTV-luciferase reporter, dexamethasone, overnight; activation, % at 9.1 µM; 370,000 tested, 1% active; AID 652017, 2013; in the data active = activation above about 7.8%
esBAF Ring1 qPCR = Ring1 mRNA increase in mouse ESCs, confirmation, esBAF inhibitor project, cell-based, mouse ESC, RT-qPCR, cherry-pick; shares compounds with esBAF inh; 550 tested, under 10 active; fold change at 33 µM; mouse ESC E14, Ring1 mRNA RT-qPCR fold change;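 active = Ring1 gene expression raised more than 2-fold over untreated cells in both replicates at either tested dose; inconclusive = only one replicate above 2-fold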;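 note: Ring1 transcript normalised to actin housekeeping signal by TaqMan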
Fgf4 repress = Fgf4 mRNA decrease in mouse ESCs, confirmation, esBAF inhibitor project, cell-based, mouse ESC, RT-qPCR, cherry-pick; 550 tested, 4% active; AID 743177, 2013; shares compounds with esBAF inh; Fgf4 expression fold change at 33 µM; mouse ESC E14, Fgf4 mRNA qPCR fold change; stronger effect = lower value;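 active = Fgf4 expression under 0.8 fold of control in both repeat measurements at one or both tested doses; inconclusive = under 0.8 fold in just a single repeat measurement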;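 note: Fgf4 transcript normalised to actin in duplex TaqMan qPCR; cells exposed to compound for 24 h before lysis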
esBAF Bmi1 qPCR = esBAF inhibition via Bmi1 de-repression, confirmation, cell-based, RT-qPCR, mouse ESC, single point, cherry-pick; mouse ESE14 ES cells, Bmi1 mRNA qPCR fold; stronger effect = higher value; fold change at 33 µM; shares compounds with esBAF inh; 550 tested, under 10 active;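 active = Bmi1 expression fold change above 6 at either tested concentration, seen in replicate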
A549 tox SP = A549 cell cytotoxicity, cytotoxicity control, plate reader, single point, cherry-pick; cell viability change % (negative = cytotoxic), % at 25 µM, hits read low; shares compounds with esBAF inh; 550 tested, under 10 active; call rule not given here
HepG2 tox SP = HepG2 cell cytotoxicity, cytotoxicity control, plate reader, single point, cherry-pick; shares compounds with esBAF inh; stronger effect = lower value; activity change, negative = inhibition, % at 25 µM; 550 tested, 4% active; AID 743189, 2013; in the data active = activity change below about -50%
HEK293 cytotox SP = HEK293 cell cytotoxicity, cytotoxicity control, plate reader, single point, cherry-pick; shares compounds with esBAF inh; activity change, negative = inhibition, % at 25 µM, hits read low; 550 tested, 3% active; AID 743190, 2013; in the data active = activity change below about -38%, passing the limit was not always enough
Numbers stand for hits.

Results for N#Cc1ccc(Nc2nc(-c3ccccc3)cs2)cc1 ?
NadD block: inactive; esBAF inh: 74; Vif imaging: inactive; SKN-1 block: inactive; SMARCA2 activ: inactive; esBAF Ring1 qPCR: inactive; Fgf4 repress: inactive; esBAF Bmi1 qPCR: inactive; A549 tox SP: inactive; HepG2 tox SP: inactive; HEK293 cytotox SP: inactive

How did O=C(Cc1c(O)c2ccccc2oc1=O)c1ccc(F)cc1 do in these assays?
NadD block: inactive; esBAF inh: 69; Vif imaging: inactive; SKN-1 block: inactive; GRIN3A LBD mod: inactive; SMARCA2 activ: inactive; esBAF Ring1 qPCR: inactive; Fgf4 repress: inactive; esBAF Bmi1 qPCR: inactive; A549 tox SP: inactive; HepG2 tox SP: inactive; HEK293 cytotox SP: inactive

How did CN(CCc1ccccn1)C(=O)CCc1nnc(CCCc2ccccc2)o1 do in these assays?
NadD block: inactive; esBAF inh: 110; Vif imaging: inactive; SKN-1 block: inactive; GRIN3A LBD mod: inactive; SMARCA2 activ: inactive; esBAF Ring1 qPCR: inactive; Fgf4 repress: inactive; esBAF Bmi1 qPCR: inactive; A549 tox SP: inactive; HepG2 tox SP: inactive; HEK293 cytotox SP: inactive

Results for Cc1cccc(Oc2ccc(Cl)cc2N)c1 ?
NadD block: inactive; esBAF inh: 72; Vif imaging: inactive; SKN-1 block: inactive; GRIN3A LBD mod: inactive; SMARCA2 activ: inactive; esBAF Ring1 qPCR: inactive; Fgf4 repress: inactive; esBAF Bmi1 qPCR: inactive; A549 tox SP: inactive; HepG2 tox SP: inactive; HEK293 cytotox SP: inactive

How did O=C(c1ccc(Cl)cc1)c1cnc(-c2ccc(Cl)cc2)s1 do in these assays?
NadD block: inactive; esBAF inh: 63; Vif imaging: inactive; SKN-1 block: inactive; GRIN3A LBD mod: inactive; SMARCA2 activ: inactive; esBAF Ring1 qPCR: inactive; Fgf4 repress: inactive; esBAF Bmi1 qPCR: inactive; A549 tox SP: inactive; HepG2 tox SP: inactive; HEK293 cytotox SP: inactive

What do the screens show for `O=C1C(=C2CCc3ccccc32)Cc2ccccc21`?
NadD block: inactive; esBAF inh: 71; Vif imaging: inactive; SKN-1 block: inactive; GRIN3A LBD mod: inactive; SMARCA2 activ: inactive; esBAF Ring1 qPCR: inactive; Fgf4 repress: inactive; esBAF Bmi1 qPCR: inactive; A549 tox SP: inactive; HepG2 tox SP: inactive; HEK293 cytotox SP: inactive

How did CN(C)CC(=O)N[C@H]1CC[C@H](CC(=O)NCc2ccccc2F)O[C@@H]1CO do in these assays?
esBAF inh: inactive

How did Cc1cc(=O)n2[nH]c(-c3ccccc3Cl)cc2n1 do in these assays?
NadD block: inactive; esBAF inh: inactive; Vif imaging: inactive; SKN-1 block: inactive; GRIN3A LBD mod: inactive; SMARCA2 activ: inactive

What do the screens show for `Cn1ccnc1SCC(=O)c1cccc(Br)c1`?
NadD block: inactive; esBAF inh: inactive; Vif imaging: inactive; SKN-1 block: inactive; GRIN3A LBD mod: inactive; SMARCA2 activ: inactive

Results for COc1ccccc1/C=N/NC(=O)c1ccc(NC(=O)c2ccccc2Br)cc1 ?
NadD block: inactive; Vif imaging: inactive; SKN-1 block: inactive; GRIN3A LBD mod: inactive; SMARCA2 activ: inactive

How did CCc1nc(SCc2ccc(Br)cc2)n[nH]1 do in these assays?
NadD block: inactive; esBAF inh: 47; Vif imaging: inactive; SKN-1 block: inactive; GRIN3A LBD mod: inactive; SMARCA2 activ: inactive; esBAF Ring1 qPCR: inactive; Fgf4 repress: inactive; esBAF Bmi1 qPCR: inactive; A549 tox SP: inactive; HepG2 tox SP: inactive; HEK293 cytotox SP: inactive

How did Fc1ccc(CSc2ccc(-c3cccs3)nn2)cc1 do in these assays?
NadD block: inactive; esBAF inh: 69; Vif imaging: inactive; SKN-1 block: inactive; GRIN3A LBD mod: inactive; SMARCA2 activ: inactive; esBAF Ring1 qPCR: inactive; Fgf4 repress: inconclusive; esBAF Bmi1 qPCR: inactive; A549 tox SP: inactive; HepG2 tox SP: inactive; HEK293 cytotox SP: inactive

What do the screens show for `S=c1[nH]nc(SCc2ccccc2)c2[nH]cnc12`?
NadD block: inactive; esBAF inh: 55; Vif imaging: inactive; SKN-1 block: inactive; GRIN3A LBD mod: inactive; SMARCA2 activ: inactive; esBAF Ring1 qPCR: inactive; Fgf4 repress: inactive; esBAF Bmi1 qPCR: inactive; A549 tox SP: inactive; HepG2 tox SP: inactive; HEK293 cytotox SP: inactive

How did CC(=O)c1cccc(NC(=O)c2sc3nc4n(c(=O)c3c2C)CCCCC4)c1 do in these assays?
NadD block: inactive; esBAF inh: inactive; Vif imaging: inactive; SKN-1 block: inactive; GRIN3A LBD mod: inactive; SMARCA2 activ: inactive

Results for O=C(Cn1c(/C=C/c2ccccc2)nc2ccccc21)Nc1ccc(F)cc1 ?
NadD block: inactive; esBAF inh: 80; Vif imaging: inactive; SKN-1 block: inactive; GRIN3A LBD mod: 14; SMARCA2 activ: inactive; esBAF Ring1 qPCR: inactive; Fgf4 repress: inactive; esBAF Bmi1 qPCR: inactive; A549 tox SP: inactive; HepG2 tox SP: inactive; HEK293 cytotox SP: inactive

How did COc1ccc(S(=O)(=O)N(C)C[C@@H]2OCCCC[C@@H](C)Oc3ccc(NS(=O)(=O)c4ccc(F)cc4)cc3C(=O)N([C@@H](C)CO)C[C@@H]2C)cc1 do in these assays?
esBAF inh: inactive

What do the screens show for `O=C(NC[C@@H]1[C@H](c2ccccc2)[C@H](CO)N1CC1CCCC1)c1ccccc1`?
esBAF inh: inactive

How did CC(C)CN=c1cc(-c2ccccc2)oc2ccc(Cl)cc12 do in these assays?
NadD block: inactive; esBAF inh: 54; Vif imaging: inactive; SKN-1 block: inactive; GRIN3A LBD mod: inactive; SMARCA2 activ: inactive; esBAF Ring1 qPCR: inactive; Fgf4 repress: inconclusive; esBAF Bmi1 qPCR: 6.9; A549 tox SP: inactive; HepG2 tox SP: inactive; HEK293 cytotox SP: inactive
